Experimental data reported in PubChem BioAssay.
Several values for one entry are separate records, joined by “and”; a condition that tells them apart may be missing. Equal entries are not always repeated. Unmarked numbers belong to inactive results.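 How the source made its calls: active means compounds killing one labelled cell type while sparing the other, by normalised counts and ratio limits, not self-fluorescent; inactive means the rest.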

Test: differential killing of epithelial or mesenchymal cells, primary screen, imaging, PC-3E GFP, TEM4-18 mCherry, co-culture (AID 1345086);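 further: normalised mesenchymal count divided by normalised epithelial count so high means epithelial killing; cells exposed to compound for 72 h before imaging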
Settings: imaging cell counts, at 1 µM, actives lie on both sides, counts scaled to control wells, 1 = unselective

SMILES | red/green cell ratio (normalised)
CCCCN(CCCC)CCC(O)c1cc2c(Cl)cc(Cl)cc2c2cc(C(F)(F)F)ccc12 (stereo not given) | 1.18
NC(N)=NC(=O)Cc1c(Cl)cccc1Cl | 0.93
Cc1cn[nH]c1 | 0.92 and 0.9
NS(=O)(=O)c1cc2c(cc1Cl)NC(C1CC3C=CC1C3)NS2(=O)=O (stereo not given) | 1.29
CCCCNc1c(C(=O)OCC)c(C)nc2c1cnn2CC | 1.16
NCCS(=O)(=O)O | 0.92 and 0.87
O=C(O)CSCC(=O)NC1CCSC1=O (stereo not given) | 1.25
COc1ncnc(NS(=O)(=O)c2ccc(N)cc2)c1OC | 1.18
COc1cc2c(N3CCN(C(=O)Nc4ccc(OC(C)C)cc4)CC3)ncnc2cc1OCCCN1CCCCC1 | 1.13
Cc1cc2c(C(C)C)c(O)c(O)c(C=O)c2c(O)c1-c1c(C)cc2c(C(C)C)c(O)c(O)c(C=O)c2c1O | 0.91
Oc1ccc(OCc2ccccc2)cc1 | 1.06 and 1.09 and 0.97
C[n+]1c2cc(N)ccc2cc2ccc(N)cc21 (tested in a mixture with another compound) | 0.5
Cc1nc(-c2ccc(OCC(C)C)c(C#N)c2)sc1C(=O)O | 1
COc1cc(C(=O)OCCCN2CCCN(CCCOC(=O)c3cc(OC)c(OC)c(OC)c3)CC2)cc(OC)c1OC | 1.21
Cc1cnc(C(=O)O)c[n+]1[O-] | 0.76
COC(=O)[C@H]1[C@H]2C[C@@H]3c4[nH]c5cc(OC)ccc5c4CCN3C[C@H]2C[C@@H](OC(=O)c2cc(OC)c(OC)c(OC)c2)[C@@H]1OC | 1.08 and 1.2
CO[C@@H]1[C@@H](OC(N)=O)[C@@H](O)[C@H](Oc2ccc3c(O)c(NC(=O)c4ccc(O)c(CC=C(C)C)c4)c(=O)oc3c2C)OC1(C)C | 1.14
COCCCOc1cc(C[C@@H](C[C@H](N)[C@@H](O)C[C@H](C(=O)NCC(C)(C)C(N)=O)C(C)C)C(C)C)ccc1OC | 0.98
CN1CCN2c3ccccc3Cc3ccccc3C2C1 (stereo not given) | 1.03
C[C@@H]1CN(c2c(F)c(N)c3c(=O)c(C(=O)O)cn(C4CC4)c3c2F)C[C@H](C)N1 | 0.99
O=NN(CCCl)C(=O)NC1CCCCC1 | 1.11
CNC[C@H](O)[C@@H](O)[C@H](O)[C@H](O)CO | 0.7
CCC(C)n1ncn(-c2ccc(N3CCN(c4ccc(OC[C@H]5CO[C@](Cn6cncn6)(c6ccc(Cl)cc6Cl)O5)cc4)CC3)cc2)c1=O (stereo not given in full) | 0.8
O=P(O)(O)C(O)(Cc1cccnc1)P(=O)(O)O | 0.63
CN(C)c1ccc2nc3ccc(=[N+](C)C)cc-3sc2c1 | 0.68
CC1=C(C)C(=O)C(C(CCCCCC(=O)O)c2ccccc2)=C(C)C1=O (stereo not given) | 1.03
C#CCN[C@@H]1CCc2ccccc21 | 0.97
CCCCCN(C)CCC(O)(P(=O)(O)O)P(=O)(O)O | 1.14
Cc1c[nH]c2ccccc12 | 0.99
O=C(O)CN1C(=O)c2cccc3cccc(c23)C1=O | 1.28
